Rows were chosen to be rich in hits. Some 27% of all compounds tested hit in one or more screens of this group.
CYP2C9 inhib: inhibitors of human CYP2C9. CYP2C9 Supersomes, luciferin-H conversion, luminescence. inhibition, % at 5 µM. 96,000 compounds, 20% hits. AID 777;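 active = blocking of liver enzyme CYP2C9 beyond about 50% at 5 µM, limit read from the data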
CYP2C19 activ: activators of human cytochrome P450 2C19. activation factor at 5 µM. recombinant CYP2C19, luciferin-H EGE luminescence; active compounds read high; 0 = fully inhibited enzyme, 1 = untreated enzyme. AID 1025. 96,000 tested, under 10 active;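 active = activation factor of at least 2 at 5 µM in the primary screen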
CYP2C19 inhib: human CYP2C19 inhibition | P33261 | CYP2C19 Supersomes, luciferin-H EGE luminescence, 30 min | inhibition, % at 5 µM | 96,000 compounds, 21% hits;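 active = CYP2C19 inhibition above a set limit at 5 µM in the primary screen, cut at about 50% in these data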
CYP2C9 act: activators of human CYP2C9 | recombinant CYP2C9, luciferin-H conversion, luminescence; active compounds read high; factor 1 = untreated enzyme, 0 = blocked | activation factor at 5 µM | 96,000 compounds, 1.4% hits;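 active = activation factor of 2 or more for CYP2C9 at a 5 µM dose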
sEH inhibitor: blocks human soluble epoxide hydrolase activity; P34913; recombinant human sEH enzymatic activity assay; inhibition, % at 2 µM; 91,000 compounds, 0.34% hits; AID 707; in the data active = inhibition above about 80%
Target sequence (P34913 whole entry, looked up): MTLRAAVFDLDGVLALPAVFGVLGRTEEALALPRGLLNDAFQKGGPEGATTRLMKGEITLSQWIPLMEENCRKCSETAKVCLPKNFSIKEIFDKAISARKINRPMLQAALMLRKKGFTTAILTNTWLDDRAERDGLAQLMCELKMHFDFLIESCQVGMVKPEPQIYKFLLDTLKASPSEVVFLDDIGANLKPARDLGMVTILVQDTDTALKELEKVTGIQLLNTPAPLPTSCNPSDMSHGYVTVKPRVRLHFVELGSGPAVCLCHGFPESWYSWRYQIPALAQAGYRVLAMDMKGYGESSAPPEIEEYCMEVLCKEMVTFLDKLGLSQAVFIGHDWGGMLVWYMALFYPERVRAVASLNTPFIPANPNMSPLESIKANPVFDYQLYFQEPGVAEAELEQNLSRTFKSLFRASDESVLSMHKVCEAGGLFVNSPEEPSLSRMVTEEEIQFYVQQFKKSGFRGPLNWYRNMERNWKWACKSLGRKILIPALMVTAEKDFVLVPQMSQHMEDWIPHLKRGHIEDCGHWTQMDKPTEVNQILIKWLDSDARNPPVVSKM
sEH activator: soluble epoxide hydrolase (human) activation; P34913; purified human sEH enzymatic activity, activator screen; activation, % at 2 µM; 91,000 compounds, 0.04% hits; AID 717; in the data active = activation above about 37%
Hits are given with their value; n = inactive; x = not tested or not shown.

SMILES	CYP2C9 inhib	CYP2C19 activ	CYP2C19 inhib	CYP2C9 act	sEH inhibitor	sEH activator
COc1ccc(CNC(=O)COC(=O)C2=COCCO2)cc1	n	n	n	n	n	n
CC1CCc2nc(NCCO)nc(C(F)(F)F)c2C1 (configuration not stated)	n	n	n	n	n	n
CCCS(=O)(=O)N1CCCC(C(=O)NCCN(C)Cc2ccccc2)C1 (configuration not stated)	n	n	n	n	n	n
COc1cccc(-n2ccnc2SCC(=O)NCc2ccccc2)c1	n	n	95.5	n	n	n
O=C(O)c1ccc(CSc2nnc(Cc3ccccc3)o2)cc1	n	n	n	n	n	n
CCOC(=O)C(=O)Nc1ccccc1C(=O)Nc1ccc(OC)cc1	52.1	n	n	n	n	n
CCN(CC)S(=O)(=O)c1ccc(Cl)c(C(=O)OC)c1	n	n	n	2.1	n	n
COc1ccc(C)cc1S(=O)(=O)N(CC(=O)O)c1ccccc1	n	n	n	n	n	n
COc1ccc(C)cc1-n1nnnc1SCc1cn2ccsc2n1	n	n	87	n	n	n
COC(=O)c1ccc(NC(=O)c2cccc(Cl)c2)o1	n	n	n	n	n	n
CCn1c(SC)nnc1-c1sc2cc(Cl)ccc2c1Cl	n	n	n	n	n	n
COC(=O)NCC(C)OC(=O)Nc1cccc(Cl)c1 (configuration not stated)	n	n	59	n	n	n
COc1ccc(O)c(-c2c(-c3ccc(Cl)cc3)n[nH]c2C)c1	72.0	n	99.0	n	n	n
CCOC(=O)c1[nH]c2ccc(Br)cc2c1NC(=O)CCN1CCCCC1	n	n	n	n	n	n
COc1ccc(C(C)(C)C)cc1NC(=O)c1ccoc1C	n	n	62	n	n	n
COc1ccc(NCc2ccc(OC)c(OC)c2)cc1	n	n	73	n	x	x
Cc1cc(C)c(S(=O)(=O)n2ccc3ccccc32)c(C)c1	n	n	n	n	n	n
COc1cccc(-c2noc(C3CCCN(S(=O)(=O)c4cccc(Cl)c4C)C3)n2)c1 (configuration not stated)	51.4	n	n	n	x	x
O=C(C(=O)N1CCCc2ccccc21)c1c[nH]c2ccccc12	n	n	67	n	n	n
COCCn1c(C)cc(C(=O)CSc2ncn[nH]2)c1C	n	n	n	n	x	x
COc1ccc(-n2cnnc2SCC(=O)N(C)C2CCS(=O)(=O)C2)cc1 (configuration not stated)	n	n	n	n	n	n
O=C(NC12CC3CC(CC(C3)C1)C2)C1=COCCO1	n	n	n	n	n	n
CSc1oc(-c2ccc(F)cc2)nc1S(=O)(=O)c1ccccc1	x	x	x	x	n	n
COC(=O)c1sccc1NS(=O)(=O)c1ccc(OC)cc1	n	n	n	n	x	x
COC(=O)C(CC(=O)c1ccc(Cl)cc1)c1ccc(C(C)C)cc1 (configuration not stated)	n	n	n	n	n	n
SMILES	CYP2C9 inhib	CYP2C19 activ	CYP2C19 inhib	CYP2C9 act	sEH inhibitor	sEH activator
COC(=O)c1cccc(NC(=O)CSc2nnc(COc3ccc(C#N)cc3)n2-c2ccccc2)c1	69	n	n	n	n	n
O=C(CCCOc1ccc(Cl)cc1Cl)N1CCc2ccccc2C1	x	x	x	x	n	n
CCOC(=O)C1CCN(C(=O)c2ccc(SC)cc2OC)CC1	n	n	99	n	n	n
CC1=C(C(=O)OC(C)C)C(c2ccc(N(C)C)cc2)C2=C(CC(C)(C)CC2=O)N1 (configuration not stated)	n	n	n	n	x	x
Cc1cc(C(=O)NCCCN2CCCC2=O)no1	n	n	n	n	n	n
COc1ccccc1COC(=O)Nc1c(C)nn(C)c1Cl	n	n	n	n	n	n
CC(=O)Oc1cc2oc(=O)c3c(c2cc1Cl)CCC3	n	n	n	n	x	x
O=c1c2ccccc2nnn1CSc1nnc(-c2ccc3c(c2)OCO3)o1	n	n	n	n	x	x
CCOc1ccc(N2CC(C(=O)Nc3ccccc3N3CCOCC3)CC2=O)cc1 (configuration not stated)	85	n	n	n	n	n
CCOC(=O)N1CCN(C(=O)c2nc3ccccc3s2)CC1	n	n	n	n	n	n
CCc1ccc2[nH]c(=O)c(CN(Cc3nnnn3C3CCCC3)C3CCCCC3)cc2c1	82	n	76	n	x	x
CCOC(=O)c1cc(C#N)c(Oc2ccccc2)nc1-c1ccccc1	n	n	n	n	n	n
Cc1ccc2c(C)nc(Nc3nc(CSc4nnnn4-c4ccccc4)cc(=O)[nH]3)nc2c1	87.5	n	59.8	n	x	x
COc1ccc(C(c2nnnn2CC2CCCO2)N2CCN(c3cccc(C)c3C)CC2)cc1 (configuration not stated)	66	n	n	n	n	n
Cc1cc(C)n(Cc2ccc(NC(=O)c3c([N+](=O)[O-])c(C)nn3C)cc2)n1	n	n	n	n	n	n
O=C(NCc1ccc2c(c1)OCO2)c1cc2ccccc2o1	89	n	n	n	n	n
COc1ccc(N=CC2=C(Nc3ccc(OC)cc3)c3c(C)nn(-c4ccccn4)c3CC2)cc1	x	x	x	x	n	n
Cc1ccc(C(=O)Nc2c(-c3cccs3)c(=O)c3ccccc3n2C)cc1	98.0	n	n	n	n	n
COc1ccc(C(=O)CC2OC(=O)c3ccccc32)cc1OC (configuration not stated)	x	x	x	x	n	n
CCc1ccc2[nH]c(=O)c(C(c3nnnn3Cc3ccccc3)N3CCOCC3)cc2c1 (configuration not stated)	n	n	n	n	n	n
CCOc1ccccc1C1CC(=O)NC2=C1C(=O)CC(C)(C)C2 (configuration not stated)	n	n	n	n	n	n
O=C(c1ccc(Cl)cc1)c1cnc(-c2ccc(Cl)cc2)s1	n	n	64	n	n	n
COC(=O)COc1ccc(S(=O)(=O)Nc2ccc(C(N)=O)cc2)cc1C	55	n	n	n	n	n
COc1ccc(NCc2nnc(SCC(=O)c3ccc(OC)cc3)o2)cc1	n	n	n	2	n	n
CC(=O)c1cc(OC(=O)c2ccncc2)ccc1OC(=O)c1ccncc1	65	n	90	n	n	n
SMILES	CYP2C9 inhib	CYP2C19 activ	CYP2C19 inhib	CYP2C9 act	sEH inhibitor	sEH activator
COC(=O)c1sccc1NC(=O)CSc1ccccc1NS(=O)(=O)c1ccccc1Cl	87	n	n	n	n	n
O=C(Nc1sc2c(c1C(=O)O)CCC2)c1ccco1	53	n	62	n	n	n
CN(C)S(=O)(=O)Nc1ccc(Oc2ccccc2)cc1	85	n	95	n	n	n
O=C(CSc1n[nH]c(-c2ccncc2)n1)NC1CCS(=O)(=O)C1 (configuration not stated)	72.2	n	n	n	n	n
Cn1c(=O)c2c(nc(SCC(=O)O)n2Cc2cc3c(cc2Cl)OCO3)n(C)c1=O	n	n	n	n	n	n
CCOc1cc(N2CCOCC2)c(OCC)cc1NC(=O)C(NC(=O)c1ccco1)C(C)C (configuration not stated)	n	n	n	n	x	x

Screening data (PubChem)
